From PubChem BioAssay (NCI) come the findings set out here.

The panel holds about 83,000 compounds, 20% with a hit somewhere; the sample as a whole holds those more often.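 Interpretation: 100, growth as untreated; towards 0, rising growth inhibition; 0, no net growth; 0 to -100, cell death. Compounds scoring below 10 were considered active.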 A number with no mark means an inactive call. The source made the active and inactive calls.

Test in all cases: NCI-60 one-dose screen, 48 h (100 = growth as untreated, 0 = no growth, -100 = all killed)
What all share (conditions): 10 µM unless noted

For test [1], the system named is NCI-H23 lung.
For test [2], the system named is NCI-H226 lung.
The subject of test [3] is NCI-H322M lung.
Test [4] relates to HOP-62 NSCLC.
Test [5] concerns NCI-H522 lung.
In test [6] the test system is A549/ATCC NSCLC.
Test [7] has as its system 786-0 renal.
Test [8] deals with COLO 205 colon.
Test [9] has as its system DU-145 prostate.
The test system of test [10] is MALME-3M melanoma.
The test system of test [11] is MDA-MB-231 breast.
For test [12], the system named is RXF 393 renal.
For test [13], the system named is SF-268 CNS.
Test [14] has as its system SF-295 CNS.
Test [15] has as its system SF-539 CNS.
Test [16] relates to UACC-257 melanoma.
Test [17] has as its system M14 melanoma.
In test [18] the test system is K-562 leukemia.
For test [19], the system named is NCI-H460 lung.

Regarding `CC(C)(C)c1ccc(C(=O)Nc2sc3cc(O)ccc3c2C(N)=O)cc1`, the growth in test [1] was 88.3%; in test [2], 101%; in [3], 86.2%; in [4], 106%; in test [5], 64.9%; in test [6] it was 82.5%. Further, the growth in test [7] is 70.3%; in test [8], 57.2%; in test [9], 69.7%; in test [10] it was 94%; in test [11], 76%; in test [12], 70.6%. In addition, the growth in test [13] was 92.4%; in test [14], 63.5%; in test [15], 53.9%; in test [16], 95.2%; in test [17], 22.1%.
`COc1cc(NCCC2CCCCN2)c2ncccc2c1OC` (stereo not drawn): the growth in [1] is 49.1%; in [2], 117%; in test [3] it was 116%; in test [4] it was 102%; in test [5], -7.89% (active); in test [6] it was 82.1%. The growth in test [7] is 90.1%; in test [8] it was 78.1%; in [9], 87.5%; in test [18], 64.7%; in [10], 134%; in test [11], 74.2%. The growth was 111% in [12]; 92.9% in test [13]; 110% in test [14]; 92% in test [15]; 66.3% in test [16]; 92.1% in [17].
Regarding `S=C(Nc1ccc(Cl)cc1)Nc1ccc(Cl)cc1` (tested in a mixture with another compound), the growth in [1] is 1.65% (active); in test [2], 16.4%; in test [3], 4.59% (active); in test [4], 6.8% (active); in [5], -27.9% (active); in test [6] it was 1.68% (active). In addition, the growth in test [7] was 22.1%; in test [8] it was -95.7% (active); in [9], 22.2%; in [18], 12.1%; in test [10], -7.85% (active); in test [11] it was -58.7% (active). Also, the growth in test [12] is 9.51% (active); in [13], 23%; in test [14], -6.55% (active); in [15] it was 19.1%; in test [16], -14.7% (active); in [17], 19%.
For `CCOC(=O)c1cc(N)nc2ccccc12`, the growth in test [1] is 99.2%; in test [2] it was 102%; in [3], 156%; in test [4], 94.7%; in [6], 122%; in test [7], 102%. In addition, the growth in [8] was 112%; in test [9], 104%; in test [18] it was 91.1%; in test [10], 139%; in [11], 107%; in test [12], 109%. The growth was 91.1% in [13], 100% in test [14], 97.8% in test [15] and 115% in [16].
Turning to `CC(CN1CCN(CC(C)Nc2ccnc3cc(Cl)ccc23)CC1)Nc1ccnc2cc(Cl)ccc12` (stereo not drawn), the growth in test [1] was 62.3%; in test [2], 26.6%; in test [3] it was 20.7%; in test [4], -18.4% (active); in [5], -29.4% (active); in test [6] it was 15.7%. Moreover, the growth in [7] is -9.83% (active); in test [8] it was -85% (active); in test [9], 30%; in test [18] it was -21.9% (active); in test [10] it was -55.5% (active); in [11], -19% (active). Further, the growth in [12] is -69.4% (active); in [13], 16.7%; in test [14] it was -48.2% (active); in test [15] it was -82.4% (active); in test [16], -61.4% (active); in test [17], -88% (active).
With `Clc1cc(Cl)cc(-c2cnc3nonc3n2)c1`, the growth in test [1] is 77.3%; in test [2], 104%; in [3], 95.1%; in test [4] it was 87.4%; in [5] it was -69.3% (active); in test [6], 103%. The growth is 93.2% in test [7]; 72.5% in test [8]; 97.9% in [9]; 79% in test [18]; 76.9% in [10]; 89.7% in test [11]. The growth in [12] was 108%; in test [13], 93.5%; in [14], 99.8%; in [15] it was 107%; in [16] it was 89.9%; in test [17], 90.2%.
Regarding `COc1ccc(NC(=O)c2sc3c(=O)[nH]c(C(F)(F)F)nc3c2C)cc1`, the growth was 93.4% in test [1]; 97.7% in test [2]; 107% in test [3]; 107% in [4]; 79.5% in test [5]; 95.2% in test [6]. In addition, the growth was 103% in test [7]; 114% in test [8]; 118% in [9]; 102% in test [18]; 102% in [10]; 112% in test [11]. Moreover, the growth was 117% in test [12]; 108% in test [13]; 111% in [14]; 114% in [15]; 105% in test [16]; 116% in test [17].
Turning to `C=C[C@H]1CCC/C=C/[C@@H]2C[C@H](O)C[C@H]2[C@H](O)/C=C/C(=O)O1`, the growth was -19.1% (active) in test [1]; 3.22% (active) in test [2]; -7.72% (active) in test [3]; 7.05% (active) in [19]; 8.51% (active) in [6]; -53.5% (active) in [7]. In addition, the growth in test [8] is -83.1% (active); in test [9], 5.86% (active); in [18], 9.93% (active); in [10] it was -46.4% (active); in test [11], -74% (active); in test [12] it was -15.2% (active). Also, the growth is 7.6% (active) in test [13]; 17.2% in test [14]; 35.2% in test [15]; 4.69% (active) in [16]; -10.6% (active) in test [17].
In the case of `C=C(C)[C@@H]1CC[C@]2(C(=O)O)CC[C@]3(C)[C@H](CC[C@@H]4[C@@]5(C)C[C@@H](CC#Cc6ccc(C(C)=O)s6)[C@H](O)C(C)(C)[C@@H]5CC[C@]43C)[C@@H]12`, the growth in test [1] was 60.9%; in test [2] it was 77.1%; in test [3], 41.3%; in [19], 42.7%; in test [5], 26%; in [6] it was 6.44% (active). The growth in [7] is 58.6%; in [8], 59.5%; in test [9] it was 57.2%; in test [18] it was 34.7%; in test [10] it was 82.6%; in test [11] it was 91.9%. Besides, the growth in test [12] was 74.3%; in test [13], 61.6%; in test [14] it was 48.9%; in test [15], 83.4%; in [16] it was 40.2%; in test [17], 76%.
